Experimental data as given in PubChem BioAssay AID1578 (Sanford-Burnham Center for Chemical Genomics, 2009).
The whole screen tested about 290,000 compounds, of which about 3,000 (1%) were called active. Rule as the data show it: active = inhibition mostly above about 36% (no sharp cut-off); inactive = mostly below about 34%. Many of the other results were omitted from the sample, so actives are more common in it than they were.

assay: inhibition of NOD1-driven NF-kB reporter – cell-based, luminescence, uHTS, primary screen (AID 1578); settings: NOD1-driven NF-kB luciferase reporter cells, at 4 µM, active compounds read high;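 also: HEK-293T reporter cells stimulated with the NOD1 agonist gamma-tri-DAP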

Structure (SMILES) | inhibition
O=C(CSc1nnc(-c2ccco2)o1)NC(=O)Cc1ccccc1 | -4.5% (inactive)
C=CCOC(=O)c1sc(NC(=O)c2ccc(OC)cc2)nc1C | -27.6% (inactive)
Cc1ccc(C(=O)Nc2ccc(Br)c(C(F)(F)F)c2)cc1 | -51.3% (inactive)
O=C(Nc1ccc(Cl)c(Cl)c1)Nc1nnc(-c2ccncc2)s1 | -26.4% (inactive)
C=CCNC(=O)/C(C#N)=C/c1ccc(OS(=O)(=O)c2ccc(C)cc2)c(OC)c1 | 10% (inactive)
Cc1ccccc1C(=O)Nc1ccnn1C1CCN(C2CCSCC2)CC1 | -16.1% (inactive)
CCOC(=O)/C(=N\Nc1ccccc1)S(=O)(=O)c1ccccc1 | 0.6% (inactive)
Cc1cc(/C=C2/C(=O)NN(c3ccccc3)C2=O)c(C)n1-c1cccc(O)c1 | -15.4% (inactive)
CCc1cc2c(=O)[nH]c(Cc3ccccc3)nc2s1 | 0.4% (inactive)
CC(C)(C)c1ccc(/C=C2\SC(=O)N(CCNC(=O)c3cccc(S(=O)(=O)N4CCOCC4)c3)C2=O)cc1 | 74.4% (active)
Cc1[nH]n(-c2ccccc2)c(=O)c1/C=N/NC(=O)c1ccccc1F | -9.2% (inactive)
CC(=O)c1c(C)nn(CC(O)COc2ccc3ccccc3c2)c1C (configuration not stated) | -16.4% (inactive)
COc1ccc(CCNc2oc(COc3ccc(F)cc3)nc2C#N)cc1 | -48.1% (inactive)
CC1(C)CC(=O)C(Sc2ccc(Br)cc2)=C(O)C1 | -57.7% (inactive)
OCCN1CCN(c2ncnc3sc(-c4ccccc4)cc23)CC1 | -0.1% (inactive)
CCN(CCCNC(=O)CN1C(=O)COc2ccccc21)c1cccc(C)c1 | 14.9% (inactive)
c1ccc(-n2ncc3c(N4CCC5(CC4)OCCO5)ncnc32)cc1 | -67% (inactive)
Cc1cc(C)c2nc3nc(C)cc(C)c3c(N)c2c1 | -26.5% (inactive)
Cc1cccc(NC(=O)C2COc3ccccc3O2)c1 (configuration not stated) | -23% (inactive)
CC(=O)NC(CC(=O)Oc1ccc(C)cc1Br)c1ccccc1 (configuration not stated) | -28.4% (inactive)
CCOC(=O)c1cnn(-c2ccccc2)c1-n1cccc1C(=O)C(=O)N(CC)CC | 42.8% (active)
Fc1ccccc1NC(=S)NCCc1ccc(Cl)cc1 | -79.8% (inactive)
N#CCOC(=O)[C@H](Cc1ccccc1)N1C(=O)c2ccccc2C1=O | -3.8% (inactive)
CC(C)(C)n1cnc2cc(NS(=O)(=O)c3ccc(Br)cc3)ccc21 | 7.7% (inactive)
O=C(CCl)Nc1ccc(N2CCCCCC2)cc1 | 65.3% (active)

Structure (SMILES) | inhibition
O=S(=O)(Nc1nnc(C(F)(F)F)s1)c1ccc(Cl)cc1 | -6.4% (inactive)
CCCC(=O)NC(C)c1nc2ccccc2n1C (configuration not stated) | 36.2% (active)
CCc1cc2c3c(c1)C(C)CC(C)(C)N3C(=O)C2=O (configuration not stated) | -3.6% (inactive)
Cc1cc(C)c(C2C(C#N)=C(N)Oc3n[nH]c(C)c32)cc1CN1CCOCC1 (configuration not stated) | -16% (inactive)
Cc1cccc(N(C(=O)CNC(=O)c2ccco2)C(C(=O)NC2CCCC2)c2ccncc2)c1 (configuration not stated) | -12.6% (inactive)
Cc1ccc(C(=O)N2CCCC(N3CCN(c4cccc(C(F)(F)F)c4)CC3)C2)s1 (configuration not stated) | -29.8% (inactive)
Cc1c(Cl)cccc1NC(=O)NNC(=O)CCc1ccccc1 | 28% (inactive)
CC(C)=C(C#N)c1nc2ccccc2s1 | -26.3% (inactive)
O=C(C[n+]1cc(-c2ccc(F)cc2)n2c1CCC2)Nc1nc(-c2ccc(F)cc2)cs1 | 11.7% (inactive)
Cc1nn(C)cc1/C=C/C(=O)c1cccs1 | 112% (active)
COc1ccccc1NC(=O)c1ccccc1Nc1ccccc1 | -5.4% (inactive)
O=c1c(Cl)c(NCCCO)cnn1-c1nc2ccccc2[nH]1 | 10.3% (inactive)
COCCn1c(-c2ccc(OC)cc2)cnc1SCC(=O)Nc1cccc2ccccc12 | -37.9% (inactive)
O=S(=O)(O)c1ccc(N=NNc2ccc(Br)cc2)cc1 | -12.1% (inactive)
CC(C(=O)O/N=C(\N)c1ccccn1)c1ccc([N+](=O)[O-])cc1 (configuration not stated) | -16.2% (inactive)
C=C1CCC[C@]2(C)C[C@H]3OC(=O)C(CNCC(OC)OC)[C@H]3CC12 (some centres not stated) | -18% (inactive)
Cc1cccc(C)c1OCC(=O)Nc1cccc(C(=O)O)c1 | -10.3% (inactive)
CC1CC(C)(C)Nc2ccc(OC(=O)c3ccco3)cc21 (configuration not stated) | 44.8% (inactive)
N#C/C(=C(/O)COC(=O)c1cccnc1Cl)c1nc2ccccc2[nH]1 | -23.4% (inactive)
NC(=O)c1ccccc1NC(=O)Cc1cccs1 | -10.4% (inactive)
CCOC(=O)c1sc(N(Cc2ccccc2)C(=O)COC(=O)c2ccccc2O)nc1C | -48% (inactive)
CCOC(=O)c1cnc2nc(NCc3ccc(OC)c(OC)c3)[nH]n2c1=O | -26.1% (inactive)
Oc1ccc(Nc2ncnc3scc(-c4ccccc4)c23)cc1 | 83.6% (active)
OCC1(CCOc2ccccc2)CCN(CC2=Cc3cc(Cl)ccc3OC2)CC1 | -37.6% (inactive)
O=c1[nH]c(CCl)nc2cc(-c3ccc(Cl)cc3)sc12 | 92.6% (active)

Structure (SMILES) | inhibition
Cc1cccc(-c2oc3ccccc3c2C#CCCO)c1 | -12.5% (inactive)
O=C(Nc1cccc(-c2cnc3ccccc3n2)c1)c1ccccc1 | -0.8% (inactive)
Cc1ccc(NC(=O)C2CCN(S(=O)(=O)c3ccc4c(c3)NC(=O)C(C)S4)CC2)cc1C (configuration not stated) | 6.5% (inactive)
Cc1ccc(C(=O)NC2CC3CCC(C2)N3Cc2ccco2)cc1 (configuration not stated) | -13.6% (inactive)
COc1cc(SC)ccc1C(=O)Nc1nc(C)cc(C)n1 | -19.1% (inactive)
Cc1ccccc1S(=O)(=O)Cc1ccc(C(=O)NCCCN2CCN(C)CC2)o1 | -8.5% (inactive)
COCCn1nnnc1C(c1ccccn1)N1CCN(c2cc(Cl)ccc2C)CC1 (configuration not stated) | -10.8% (inactive)
COc1cc2cc(CN(Cc3cccnc3)C(=O)Nc3ccccc3F)c(=O)[nH]c2cc1OC | -29.7% (inactive)
Cc1cccc(Nc2nc(NCC3CCCO3)nc(N)c2[N+](=O)[O-])c1 (configuration not stated) | -27.5% (inactive)
O=C(Nc1ccc(Br)c(C(F)(F)F)c1)c1ccccc1 | 7.5% (inactive)
COc1ccccc1C(=O)Nc1ccccc1C(=O)N1C(C)CCCC1C (configuration not stated) | -5% (inactive)
CCC(=O)N1c2ccc(S(=O)(=O)N3CCN(C)CC3)cc2CC1C (configuration not stated) | -8.9% (inactive)
COCCN1C(=O)c2ccccc2C(C(=O)N2CCN(c3ccccn3)CC2)C1c1ccc(F)cc1 (configuration not stated) | 13.2% (inactive)
Cc1cc(S(=O)(=O)Nc2ccc3c(c2)n(C)c(=O)n3C)ccc1F | 0.4% (inactive)
O=C(OCCN1CCCCC1)c1ccc(Cl)cc1 | -7.2% (inactive)
COc1cc(C(=O)NS(=O)(=O)c2ccccc2C)ccc1Cc1cn(C)c2ccc(NC(=O)OC3CCCC3)cc12 | 39.2% (active)
Cc1nc2cc(NS(=O)(=O)c3c(C)c(C)cc(C)c3C)ccc2s1 | 22.1% (inactive)
CCOc1ccccc1C(=O)N(Cc1sccc1C)C1CCS(=O)(=O)C1 (configuration not stated) | -17.4% (inactive)
COc1cc(/C=N/NC(=O)c2ccc(CSc3nc4ccccc4[nH]3)cc2)ccc1O | -22.3% (inactive)
CCOC(=O)c1c(CN2CCOCC2)n(-c2ccccc2)c2cc(Br)c(O)cc12 | 67% (active)
Cc1ccc(C(=O)COC(=O)c2cc(Cl)nc3ccccc23)cc1 | -10.7% (inactive)
CCOc1ccc(-c2ccc(SC)nn2)cc1 | 57.2% (active)
O=C(N[C@@H]1CCC(=O)N(CC[C@H](Oc2ccccc2)c2ccccc2)CC1)OCc1ccccc1 | 53.8% (inactive)
Cc1nc(C)n(CCNC(=O)c2ccco2)n1 | -15.3% (inactive)
CC(C)(C)OC(=O)CN1c2cccc3cccc(c23)S1(=O)=O | -5.8% (inactive)

Structure (SMILES) | inhibition
Cc1cc(=O)oc(C)c1C(=O)NNC(=O)C1(C)CC1Br (configuration not stated) | -8.9% (inactive)
COCC(=O)N1CCC(n2nnc3cc(C(F)(F)F)ccc32)CC1 | -11.5% (inactive)
CC(C)On1c(SCC(=O)N(C)C)nc2ccccc2c1=O | -1.8% (inactive)
CN1C(=O)SC(Nc2cccc3ccccc23)C1=O (configuration not stated) | -30.3% (inactive)
CN(Cc1ccccc1)c1nc(N)c([N+](=O)[O-])c(Nc2cccc(F)c2)n1 | -10.7% (inactive)
CC(=O)N[C@@H](C)C(=O)N1CCN(S(=O)(=O)c2ccc(Cl)cc2)CC1 | -26% (inactive)
CSc1nc2sc(-c3ccccc3)cc2c(=O)n1N | -13.6% (inactive)
CCc1cc(-c2[nH]ncc2-c2ccc3c(c2)OCO3)c(O)cc1O | 97.7% (active)
COC(=O)CCC(=O)NNC(=O)C1CC1(c1ccccc1)c1ccccc1 (configuration not stated) | 0.4% (inactive)
CC(=O)Nc1ccccc1NC(=O)c1ccccc1-c1ccccc1 | 73% (active)
COc1ccc(CN(C)C(=O)c2cnc(OC)cc2C(F)(F)F)c(OC)c1 | 1% (inactive)
COc1ccc(-c2nnc(Nc3nc4c(OC)cccc4s3)o2)cc1 | -20.8% (inactive)
CCC(=O)Nc1nc2nc(C)cc(=O)n2[nH]1 | 57.1% (active)
Fc1ccc(CNCC2CCCO2)cc1 (configuration not stated) | 2.2% (inactive)
C=C1C(=O)C=C2CN(C(=O)c3ccccc3)[C@@](Cc3ccc(F)cc3)(C(=O)OC)[C@@H]12 | 98.5% (active)
CCCCCN1C=CC(=C2C(=O)c3ccccc3C2=O)C=C1 | 93.3% (active)
CCOc1ccc(/C=C/C(=O)C(C(N)=O)=C2SCCS2)cc1 | 8.8% (inactive)
CN1C(=O)c2cccc(NC(=O)C3CCCCC3)c2C1=O | -4% (inactive)
Cc1nc2ccc(Cl)cn2c1C(=O)NN | -35.5% (inactive)
Cc1ccc(C(=O)c2coc3cc([N+](=O)[O-])c(O)c([N+](=O)[O-])c23)cc1 | 21.2% (inactive)
COC(=O)c1c(NC(C)=O)sc(C(=O)N2CCOCC2)c1C | -4.7% (inactive)
O=C1/C(=C/c2ccc(F)cc2)CCC1C1CCCC1 (configuration not stated) | -42.1% (inactive)
